What all share (assay): universal protein binding microarray (PBM); transcription factors of Arabidopsis thaliana; high values mean tight binding
Holding throughout (conditions): protein: recombinant; tags: GST; chain copies: 2; dsDNA, one strand shown

The target in one experiment is T1, GST-ANAC092(1-176) (Arabidopsis thaliana, UniProt Q9FKA0 1-176).
T1 sequence: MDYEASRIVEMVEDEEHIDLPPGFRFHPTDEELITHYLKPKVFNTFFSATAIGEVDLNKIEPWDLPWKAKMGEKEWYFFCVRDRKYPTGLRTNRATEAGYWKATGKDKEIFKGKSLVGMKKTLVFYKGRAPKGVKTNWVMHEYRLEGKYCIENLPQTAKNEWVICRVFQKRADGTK
The method, boiled down:
(§1)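 GST-tagged NAC-domain, full-length or DNA-binding-domain proteins were induced in cells, with zinc acetate added for zinc-finger proteins. They were purified on glutathione–Sepharose 4B and quantified by A280 or anti-GST western blot. Each was applied at 200 to 500 nM final, in duplicate, to custom all-10-mer Agilent 4 × 180K arrays made double-stranded by primer extension, with gapped and ungapped 8-mers scored. Binding is the normalised enrichment score (E-score).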

A further experiment deals with GST-NTL6(1-168) (Arabidopsis thaliana, UniProt Q9SCK6 1-168). An outline of the steps:
as §1

A further experiment addresses T2, GST-ANAC019 NAC domain (Arabidopsis thaliana, UniProt Q9C932 14-162).
T2 sequence: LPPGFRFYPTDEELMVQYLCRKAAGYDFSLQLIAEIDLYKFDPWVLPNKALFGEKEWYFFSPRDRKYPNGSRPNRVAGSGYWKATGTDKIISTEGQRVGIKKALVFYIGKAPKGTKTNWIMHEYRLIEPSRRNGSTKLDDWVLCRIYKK
An outline of the steps: as §1

The next experiment has as its target T3, GST-ANAC055(1-171) (Arabidopsis thaliana, UniProt Q9LDY8 1-171).
T3 sequence: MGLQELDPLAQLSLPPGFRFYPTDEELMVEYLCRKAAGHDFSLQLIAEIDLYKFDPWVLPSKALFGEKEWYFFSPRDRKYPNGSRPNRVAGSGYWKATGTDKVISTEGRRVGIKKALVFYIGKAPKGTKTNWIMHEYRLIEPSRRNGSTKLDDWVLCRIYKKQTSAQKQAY
The method, boiled down: as §1

In another experiment the target is T4, GST-ATAF1 NAC domain (Arabidopsis thaliana, UniProt Q39013 7-158).
T4 sequence: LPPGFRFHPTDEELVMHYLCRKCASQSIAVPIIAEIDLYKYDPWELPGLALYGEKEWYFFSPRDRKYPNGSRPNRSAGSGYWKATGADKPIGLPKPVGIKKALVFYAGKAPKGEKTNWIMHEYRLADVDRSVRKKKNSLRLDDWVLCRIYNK
The method, boiled down: as §1

The target of experiment [1] is T5, GST-ANAC092(1-285) full length (Arabidopsis thaliana, UniProt Q9FKA0 1-285).
T5 sequence: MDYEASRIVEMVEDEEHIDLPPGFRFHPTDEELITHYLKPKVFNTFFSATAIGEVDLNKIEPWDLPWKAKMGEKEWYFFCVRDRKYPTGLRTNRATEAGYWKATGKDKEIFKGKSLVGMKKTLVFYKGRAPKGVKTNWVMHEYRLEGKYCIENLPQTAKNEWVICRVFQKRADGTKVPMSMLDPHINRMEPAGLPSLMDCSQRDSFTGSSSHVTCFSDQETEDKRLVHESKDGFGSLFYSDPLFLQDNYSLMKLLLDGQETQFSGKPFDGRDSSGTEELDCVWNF
The method, boiled down:
as §1

Another experiment concerns the target T6, GST-NAP(1-166) (Arabidopsis thaliana, UniProt O49255 1-166).
T6 sequence: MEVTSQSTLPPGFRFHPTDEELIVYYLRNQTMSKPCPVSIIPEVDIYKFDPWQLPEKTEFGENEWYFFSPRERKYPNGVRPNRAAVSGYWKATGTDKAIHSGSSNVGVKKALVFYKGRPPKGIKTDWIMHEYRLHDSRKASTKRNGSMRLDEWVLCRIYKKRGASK
An outline of the steps: as §1

The next experiment has as its target T7, GST-NST2(1-184) (Arabidopsis thaliana, UniProt Q9M274 1-184).
T7 sequence: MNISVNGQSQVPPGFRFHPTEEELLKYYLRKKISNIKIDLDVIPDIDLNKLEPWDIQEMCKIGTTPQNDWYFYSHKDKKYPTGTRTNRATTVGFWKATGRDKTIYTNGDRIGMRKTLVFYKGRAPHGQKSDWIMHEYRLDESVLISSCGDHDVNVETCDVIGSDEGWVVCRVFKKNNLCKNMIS
The method, boiled down:
as §1

The target of a further experiment is T8, GST-NTL8 NAC domain (Arabidopsis thaliana, UniProt Q9XIN7 14-156).
T8 sequence: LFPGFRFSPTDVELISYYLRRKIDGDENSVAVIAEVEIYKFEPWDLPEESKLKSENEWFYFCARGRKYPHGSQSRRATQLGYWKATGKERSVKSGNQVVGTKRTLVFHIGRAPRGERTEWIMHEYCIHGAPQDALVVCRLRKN
The method, boiled down: as §1

A further experiment deals with T9, GST-SND1(1-203) (Arabidopsis thaliana, UniProt Q9LPI7 1-203).
T9 sequence: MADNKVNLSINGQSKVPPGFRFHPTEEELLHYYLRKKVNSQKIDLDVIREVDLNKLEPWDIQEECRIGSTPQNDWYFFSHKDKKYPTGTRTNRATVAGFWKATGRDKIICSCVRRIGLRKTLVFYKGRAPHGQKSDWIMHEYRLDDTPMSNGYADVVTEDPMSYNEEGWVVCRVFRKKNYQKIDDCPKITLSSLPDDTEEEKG
An outline of the steps:
as §1

A further experiment concerns the target T10, GST-VND3 NAC domain (Arabidopsis thaliana, UniProt Q9FH59 12-162).
T10 sequence: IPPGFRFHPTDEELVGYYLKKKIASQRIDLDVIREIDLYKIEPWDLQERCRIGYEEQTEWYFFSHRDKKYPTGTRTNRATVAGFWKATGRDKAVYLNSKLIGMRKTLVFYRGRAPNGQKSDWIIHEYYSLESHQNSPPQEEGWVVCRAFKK
The method, boiled down: as §1

Another experiment has as its target T11, GST-VND7 NAC domain (Arabidopsis thaliana, UniProt Q9C8W9 9-158).
T11 sequence: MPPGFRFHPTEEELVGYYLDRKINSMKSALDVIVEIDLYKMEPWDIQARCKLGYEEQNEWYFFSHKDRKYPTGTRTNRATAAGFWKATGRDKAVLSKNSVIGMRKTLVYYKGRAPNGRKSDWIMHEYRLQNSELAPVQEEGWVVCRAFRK
An outline of the steps:
as §1

GST-NTL6(1-168), sequence (Q9SCK6 1-168): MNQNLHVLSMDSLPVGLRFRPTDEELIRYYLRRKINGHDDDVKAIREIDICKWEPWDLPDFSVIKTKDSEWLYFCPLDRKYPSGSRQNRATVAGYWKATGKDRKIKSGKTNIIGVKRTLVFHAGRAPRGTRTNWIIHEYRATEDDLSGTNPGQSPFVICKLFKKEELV

In the case of AAACGTAA, the binding signal with GST-ANAC092(1-176) came out at 0.261 E-score; with GST-NTL6(1-168), 0.216 E-score; with GST-ANAC019 NAC domain, 0.268 E-score; in the experiment with GST-ANAC055(1-171), 0.325 E-score; in the experiment with GST-ATAF1 NAC domain, 0.296 E-score; in [1] it was 0.378 E-score. Further, the binding signal in the experiment with GST-NAP(1-166) is 0.294 E-score; in the experiment with GST-NST2(1-184), 0.302 E-score; with GST-NTL8 NAC domain, 0.154 E-score; with GST-SND1(1-203), 0.435 E-score; with GST-VND3 NAC domain, 0.344 E-score; in the experiment with GST-VND7 NAC domain, 0.294 E-score.
Regarding AAGTAAGC, the binding signal amounted to 0.284 E-score with GST-ANAC092(1-176); 0.404 E-score with GST-NTL6(1-168); 0.104 E-score with GST-ANAC019 NAC domain; 0.158 E-score in the experiment with GST-ANAC055(1-171); 0.199 E-score in the experiment with GST-ATAF1 NAC domain; 0.358 E-score in experiment [1]. Further, the binding signal was 0.0599 E-score with GST-NAP(1-166); 0.171 E-score in the experiment with GST-NST2(1-184); 0.337 E-score with GST-NTL8 NAC domain; 0.361 E-score with GST-SND1(1-203); 0.21 E-score with GST-VND3 NAC domain; 0.272 E-score with GST-VND7 NAC domain.
Regarding AATTGCGT, the binding signal with GST-ANAC092(1-176) turned out to be 0.451 E-score; in the experiment with GST-NTL6(1-168), 0.0568 E-score; with GST-ANAC019 NAC domain, 0.394 E-score; with GST-ANAC055(1-171), 0.395 E-score; with GST-ATAF1 NAC domain, 0.319 E-score; in [1], 0.46 E-score. Besides, the binding signal with GST-NAP(1-166) was 0.432 E-score; with GST-NST2(1-184), 0.294 E-score; with GST-NTL8 NAC domain it was 0.0923 E-score; with GST-SND1(1-203) it was 0.412 E-score; with GST-VND3 NAC domain, 0.415 E-score; with GST-VND7 NAC domain, 0.418 E-score.
In the case of CTAAGTAA, the binding signal amounted to 0.2 E-score with GST-ANAC092(1-176); 0.49 E-score with GST-NTL6(1-168); 0.0529 E-score in the experiment with GST-ANAC019 NAC domain; 0.0945 E-score with GST-ANAC055(1-171); 0.107 E-score with GST-ATAF1 NAC domain; 0.3 E-score in experiment [1]. Moreover, the binding signal with GST-NAP(1-166) worked out at 0.188 E-score; with GST-NST2(1-184), 0.225 E-score; with GST-NTL8 NAC domain it was 0.216 E-score; with GST-SND1(1-203), 0.394 E-score; in the experiment with GST-VND3 NAC domain, 0.238 E-score; with GST-VND7 NAC domain, 0.209 E-score.
As to ACGTTTCC, the binding signal with GST-ANAC092(1-176) amounted to 0.411 E-score; in the experiment with GST-NTL6(1-168), 0.141 E-score; in the experiment with GST-ANAC019 NAC domain it was 0.312 E-score; with GST-ANAC055(1-171) it was 0.343 E-score; with GST-ATAF1 NAC domain, 0.327 E-score; in [1], 0.432 E-score. Besides, the binding signal came to 0.354 E-score with GST-NAP(1-166); 0.255 E-score with GST-NST2(1-184); 0.439 E-score with GST-NTL8 NAC domain; 0.381 E-score in the experiment with GST-SND1(1-203); 0.347 E-score with GST-VND3 NAC domain; 0.359 E-score with GST-VND7 NAC domain.
Turning to ACGTAATA, the binding signal with GST-ANAC092(1-176) was determined as 0.425 E-score; with GST-NTL6(1-168) it was 0.176 E-score; in the experiment with GST-ANAC019 NAC domain, 0.351 E-score; with GST-ANAC055(1-171), 0.375 E-score; with GST-ATAF1 NAC domain, 0.276 E-score; in experiment [1], 0.434 E-score. Also, the binding signal was 0.346 E-score in the experiment with GST-NAP(1-166); 0.298 E-score with GST-NST2(1-184); 0.142 E-score with GST-NTL8 NAC domain; 0.387 E-score with GST-SND1(1-203); 0.377 E-score with GST-VND3 NAC domain; 0.273 E-score with GST-VND7 NAC domain.

The values are drawn from publication PMC4081100, “A DNA-binding-site landscape and regulatory network analysis for NAC transcription factors in Arabidopsis thaliana”.
